IL-1B inflam inh = qHTS for Inhibitors of Inflammasome Signaling: IL-1-beta AlphaLISA Primary Screen | activity change, % at 57.5 µM | THP-1 LPS/ATP IL-1B secretion, AlphaLISA, 16 h; stronger effect = lower value | AID 743279, 2014 | actives 4.7% (n = 360,000); in the data active = activity change below about -50%; inconclusive = mostly about -30% to -49%
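Secreted IL-1B measured by AlphaLISA bead assay after 16 h compound exposure of THP-1 cells; compounds (final up to 57.5 uM) added 1 h before LPS (250 ng/mL) and ATP (1.25 mM) stimulation; lower signal means less secretion.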
Vif-APOBEC3G blk = qHTS for Inhibitors of Vif-A3G Interactions: qHTS | AID 602310, 2012 | Potency, µM (highest dose often 46.1 µM), usual class: inhibitors | actives 0.076% (n = 410,000) | HeLa A3G-eYFP + Vif (tagged APOBEC3G with the HIV-1 protein that degrades it), YFP fluorescence, overnight; also: nearly all actives have a fitted effect of over 60% in size
Target sequence (Q9HC16 whole entry, looked up): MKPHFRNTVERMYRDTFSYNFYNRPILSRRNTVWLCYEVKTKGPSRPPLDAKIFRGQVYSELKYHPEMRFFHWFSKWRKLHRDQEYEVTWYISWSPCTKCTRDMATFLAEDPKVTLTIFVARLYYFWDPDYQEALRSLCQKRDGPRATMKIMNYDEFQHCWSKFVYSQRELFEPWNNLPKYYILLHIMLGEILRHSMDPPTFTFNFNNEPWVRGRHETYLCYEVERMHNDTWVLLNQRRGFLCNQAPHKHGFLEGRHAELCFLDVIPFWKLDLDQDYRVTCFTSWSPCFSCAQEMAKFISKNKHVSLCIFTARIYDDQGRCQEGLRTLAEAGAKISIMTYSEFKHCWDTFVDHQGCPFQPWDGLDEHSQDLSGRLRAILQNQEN
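HeLa cells stably expressing Vif and C-terminally eYFP-tagged A3G, seeded overnight at 37 deg C, then exposed to compound by pintool overnight at 37 deg C. Rise in yellow fluorescence (Ex 488/Em 500-530, Acumen) marks blocked Vif-driven A3G degradation.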
Giardia kill = Small Molecules that selectively kill Giardia lamblia: qHTS | AID 540267, 2011 | activity change, % at 7.66 µM, hits read low | actives 0.15% (n = 340,000) | Giardia lamblia trophozoite viability; in the data active = activity change below about -80%; inconclusive = between about -30% and that limit;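 also: parasites exposed to compound for two days anaerobically before the ATP read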
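Giardia trophozoites, 100 cells per well, were exposed to compounds for 48 hrs at 37 deg C under anaerobic conditions; viability was then read as ATP content by bioluminescence after 15-30 min at room temperature.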
MCF10A rereplic = A quantitative high throughput screen for small molecules that induce DNA re-replication in MCF 10a normal breast cells; MCF 10A DNA re-replication, Hoechst nuclear intensity, 48 h; Potency, µM (titrated, usually from 46.1 µM), usual class: activators; actives 2.9% (n = 350,000); also: nearly all actives have a fitted effect of over 50% in size
SW480 rereplic = A quantitative high throughput screen for small molecules that induce DNA re-replication in SW480 colon adenocarcinoma cells; SW480 DNA re-replication, Hoechst DNA content imaging, 48 h; Potency, µM (highest dose often 46.1 µM), hits mostly activators; actives 1.8% (n = 340,000); AID 624297, 2012; also: nearly all actives have a fitted effect of over 55% in size
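Per well, 250 cells were exposed to pinned compound for 48 hr. Nuclear DNA was visualised with Hoechst (40 min, 37 C) and total object intensity recorded by fluorescence scanning.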
Vif-APOBEC3F blk = qHTS for Inhibitors of Vif-A3F Interactions: qHTS | HeLa A3F-eYFP + Vif (tagged APOBEC3F with the HIV-1 protein that degrades it), YFP fluorescence increase | Potency, µM (titrated, usually from 46.1 µM) | actives 0.2% (n = 390,000) | AID 602313, 2012; also: nearly all actives have a fitted effect of over 65% in size
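HeLa cells stably expressing Vif plus C-terminally eYFP-tagged A3F were seeded, incubated overnight at 37 deg C, dosed with compound, incubated overnight again at 37 deg C. Yellow fluorescence (Ex 488/Em 500-530) reported blocked Vif-mediated A3F-eYFP degradation.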
Of the large screens only hits and unclear results are named; the others gave an inactive call. A selection: hits, their analogues and other compounds. The true share with any hit is near 6.9%. Unless noted, calls follow the shape of the dose curve; as a rule, active = well fitted curve in the direction sought with a large enough effect; inconclusive = small, poorly fitted or top-dose-only effect, or another doubt; inactive = no such curve, though single readings can be large; an effect the other way counts as inactive or inconclusive.

Cn1cnc([N+](=O)[O-])c1S(=O)(=O)Oc1ccc(Cl)cc1	IL-1B inflam inh -97, MCF10A rereplic 6.5µM, SW480 rereplic 5.8µM
O=C(c1ccc(CS(=O)Cc2ccc(Cl)cc2)o1)N1CCN(c2cccc(Cl)c2)CC1 (configuration not stated)	IL-1B inflam inh -83, MCF10A rereplic inconclusive
CCOC(=O)C1=C(CS(=O)(=O)c2ccc(C)cc2)NC(=O)NC1c1ccc(C(C)C)cc1 (configuration not stated)	none (no result: IL-1B inflam inh, Giardia kill, MCF10A rereplic, SW480 rereplic)
Cc1cc(C)cc(Oc2c(C(F)(F)F)oc3c(CN4CCCC(C)C4)c(O)ccc3c2=O)c1 (configuration not stated)	none (no result: IL-1B inflam inh, Giardia kill, MCF10A rereplic, SW480 rereplic)
Cc1ccc(CNC(=O)c2cc3c(=O)n(Cc4ccco4)ccc3nc2C)cc1	none (no result: IL-1B inflam inh, Giardia kill, MCF10A rereplic, SW480 rereplic)
CC(=O)N1CCN(/[N+]([O-])=N/Oc2ccc([N+](=O)[O-])cc2[N+](=O)[O-])CC1	none (no result: IL-1B inflam inh, Giardia kill, MCF10A rereplic, SW480 rereplic, Vif-APOBEC3F blk)
CC(C)C(CCNCc1ccccn1)c1ccc(Cl)cc1 (configuration not stated)	MCF10A rereplic inconclusive, SW480 rereplic inconclusive (no result: IL-1B inflam inh)
COc1ccc(C(NC(=O)C(C)C)c2c(O)ccc3ccccc23)cc1 (configuration not stated)	Vif-APOBEC3G blk inconclusive, MCF10A rereplic 18µM, SW480 rereplic inconclusive
CCCN1CNc2c(c(=O)[nH]c(=S)n2CCc2ccc(C)cc2)C1	none (no result: IL-1B inflam inh, Vif-APOBEC3G blk, MCF10A rereplic, SW480 rereplic, Vif-APOBEC3F blk)
O=C(Nc1ccc2nc(SCC(=O)N3CCCc4ccccc43)sc2c1)c1cccc(Cl)c1	none (no result: IL-1B inflam inh, Giardia kill, MCF10A rereplic, SW480 rereplic)
COc1ccc(NC(=O)CCNS(=O)(=O)c2ccc(Cl)c([N+](=O)[O-])c2)cc1S(N)(=O)=O	none
O=C1CC(=Nc2ccc([N+](=O)[O-])cc2)NN1c1c(Cl)cc(Cl)cc1Cl	IL-1B inflam inh -73.8 (no result: Giardia kill, MCF10A rereplic, SW480 rereplic)
CCS(=O)(=O)c1c([N+](=O)[O-])ncn1C	Vif-APOBEC3G blk inconclusive, MCF10A rereplic 12µM, SW480 rereplic inconclusive
N#Cc1c(N)oc(-c2ccc3c(c2)OCO3)c1-c1ccc2c(c1)OCO2	IL-1B inflam inh -61
COC(=O)c1c(C)cccc1C1CN=NC12Cc1ccccc1C2=O (configuration not stated)	IL-1B inflam inh -90
Cc1cc(N=Cc2c(O)n(-c3ccc4c(c3)OCO4)c(=O)c3ccccc23)ccn1	IL-1B inflam inh inconclusive, Vif-APOBEC3G blk inconclusive, MCF10A rereplic inconclusive, SW480 rereplic inconclusive, Vif-APOBEC3F blk 25.1µM
O=C(Nc1cccc2ncccc12)c1ccc(-c2ccc(Br)cc2)o1	none
CCc1nn(CC(=O)Nc2c(C)cc(C)cc2C)c(=O)c2cc3sccc3n12	none (no result: IL-1B inflam inh, Giardia kill, MCF10A rereplic, SW480 rereplic)
O=C1N(c2ccccc2)C[C@@H]2C[C@@H](c3cccs3)N3CCC[C@@]123	MCF10A rereplic 5.8µM
Cc1ccc(N(CC(O)Cn2c3ccccc3c3ccccc32)S(C)(=O)=O)c(C)c1 (configuration not stated)	IL-1B inflam inh -72, MCF10A rereplic inconclusive, Vif-APOBEC3F blk inconclusive
O=C(NC1CCCCC1)C(c1ccccc1)n1c(=O)c(-c2cc3ccccc3[nH]2)nc2ccccc21 (configuration not stated)	IL-1B inflam inh -69 (no result: Vif-APOBEC3G blk, Giardia kill, MCF10A rereplic, SW480 rereplic, Vif-APOBEC3F blk)
COc1ccccc1N1CCN(C(=O)c2cn(Cc3ccccc3)nc2-c2cccnc2)CC1	none
CC1(C(=O)NCCc2ccccc2)Cc2c(-c3ccccc3)ccnc2O1 (configuration not stated)	IL-1B inflam inh -59, Vif-APOBEC3G blk inconclusive (no result: Giardia kill, MCF10A rereplic, SW480 rereplic, Vif-APOBEC3F blk)
Cc1cc(C)c(NC(=O)CSc2nnc(CN3CCOCC3)n2C)c(C)c1	SW480 rereplic 29µM
CC(=O)OCC(NC(=O)C(C)NC(=O)OC(C)(C)C)C1OC(n2cc(F)c(=O)[nH]c2=O)C(OC(C)=O)C1OC(C)=O (configuration not stated)	none (no result: IL-1B inflam inh, MCF10A rereplic, SW480 rereplic, Vif-APOBEC3F blk)
Cc1sc(NC(=O)CN2CCCC2)nc1-c1ccc2c(c1)CCN2C(=O)c1cccc(F)c1	IL-1B inflam inh -66, MCF10A rereplic inconclusive, SW480 rereplic inconclusive, Vif-APOBEC3F blk inconclusive
CC(Nc1nc(-c2ccccc2)nc2ccccc12)c1ccccc1 (configuration not stated)	MCF10A rereplic inconclusive
CCC(=NN=C(CC)c1ccccc1O)c1ccccc1O	MCF10A rereplic inconclusive
Oc1ccc(Cl)cc1C1=NNC(c2cc(Br)cc3c2OCOC3)C1 (configuration not stated)	none
O=C(Cn1c(=O)n(-c2ccc(F)cc2)c(=O)c2sc3ccccc3c21)N1CCCC1	none (no result: IL-1B inflam inh, Giardia kill, MCF10A rereplic, SW480 rereplic)
COc1ccccc1C(=O)N1CCN(Cc2ccc3c(c2)OCO3)CC1	IL-1B inflam inh -57
COc1cccc(/C=N/NC(=O)c2[nH]nc3c2CCc2ccccc2-3)c1	Vif-APOBEC3G blk inconclusive, MCF10A rereplic inconclusive, SW480 rereplic inconclusive (no result: IL-1B inflam inh)
CCOC(=O)c1c(NC(=O)c2cc(CC)on2)sc(C)c1C	none (no result: IL-1B inflam inh, Giardia kill, MCF10A rereplic, SW480 rereplic)
COc1ccc(C(C)(C)C)cc1NC(=O)COc1ccc(-c2nnco2)cc1	IL-1B inflam inh -50.0, MCF10A rereplic inconclusive
Cc1cc(C)c2c(c1)/C(=N/NS(=O)(=O)c1ccc(Br)cc1)CCC2	MCF10A rereplic 7.1µM
O=C(c1cccnc1Cl)N(Cc1ccccc1)Cc1ccccc1	IL-1B inflam inh -67.2
Cc1nnnn1/C(=C\c1ccccc1)C(=O)OCC(=O)NC1CCCCC1	IL-1B inflam inh -103, Vif-APOBEC3G blk inconclusive, MCF10A rereplic inconclusive, SW480 rereplic 23µM
CC(C)Oc1ccc(C(=O)CCN2CCCCC2)cc1	MCF10A rereplic 23.1µM, SW480 rereplic inconclusive
O=c1c2ccccc2c(-c2ccc(O)cc2)nn1-c1cccc(C(F)(F)F)c1	IL-1B inflam inh -98, MCF10A rereplic inconclusive, SW480 rereplic inconclusive
OC(COc1ccccc1)CN(Cc1ccccc1)CC(O)COc1ccccc1 (configuration not stated)	IL-1B inflam inh -52.7, MCF10A rereplic inconclusive
Cc1ccc(NC(=O)Nc2nnc(N(C)C3CCCCC3)s2)c(Cl)c1	none (no result: IL-1B inflam inh, Giardia kill, MCF10A rereplic, SW480 rereplic)
CC(=O)Nc1ccc(S(=O)(=O)Nc2nc3ccccc3nc2Sc2nncn2C)cc1	Vif-APOBEC3F blk 10µM
Cc1ccc(S(=O)(=O)N2CCN(C(=O)c3ccco3)CC2)c(C)c1	none
Cc1cc(-c2nc3ccccc3s2)ccc1N	MCF10A rereplic 21µM, SW480 rereplic inconclusive
COc1ccc2cc3cc(C(=O)NCc4ccc5c(c4)OCO5)oc3nc2c1	none

Source: PubChem BioAssay (National Center for Advancing Translational Sciences (NCATS))
